Measured values taken from the supplement of paper PMC6089552.
Hit rate of the full screen: of about 3,200 compounds, about 300 (9.4%) showed activity. For the sample, actives were picked, then their nearest neighbours and some compounds at random. A number with no mark means an inactive call.

System: A673/TR/shEF
Assay: cell viability (LOESS-normalised, relative to median of negative controls) (log2 ratio); higher = more viable cells (less compound effect), active = hit call of the paper (over 3 MAD below the median)
Conditions: treatment time: 72 h
Summary of the method: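 For three days, A673/TR/shEF Ewing sarcoma cells in 384-well plates (1,500 per well) were treated with library compounds at two or more concentrations or with DMSO controls, after doxycycline had been added or withheld 24 h beforehand to induce EWS-FLI1 shRNA knockdown. Viability was read by CellTiter-Glo luminescence on an Envision reader. The data were LOESS-corrected per plate, divided by the median of negative controls and log2-transformed.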

[1] = 0.25 µM, library screen: screen1, EWS-FLI1 expression: high (no doxycycline)
[2] = 0.25 µM, library screen: screen1, EWS-FLI1 expression: low (doxycycline-induced shRNA knockdown)
[3] = 0.25 µM, library screen: screen2, EWS-FLI1 expression: high (no doxycycline)
[4] = 0.25 µM, library screen: screen2, EWS-FLI1 expression: low (doxycycline-induced shRNA knockdown)
[5] = 2.5 µM, library screen: screen1, EWS-FLI1 expression: high (no doxycycline)
[6] = 2.5 µM, library screen: screen1, EWS-FLI1 expression: low (doxycycline-induced shRNA knockdown)
[7] = 2.5 µM, library screen: screen2, EWS-FLI1 expression: high (no doxycycline)
[8] = 2.5 µM, library screen: screen2, EWS-FLI1 expression: low (doxycycline-induced shRNA knockdown)

O=C(O)/C=C1/CCCc2ccccc2C1O (configuration not stated)
cell viability (log2) [1]: 0.0671
cell viability (log2) [2]: 0.163
cell viability (log2) [3]: 0.165
cell viability (log2) [4]: 0.0537
cell viability (log2) [5]: 0.139
cell viability (log2) [6]: 0.187
cell viability (log2) [7]: 0.071
cell viability (log2) [8]: 0.0654

CC(=O)O[C@@H]1CC2C(C)(C)[C@H](O)C=C[C@]2(C)C2CC[C@@]3(C)[C@H](c4ccoc4)OC(=O)C4OC43[C@@]21C (some centres not stated)
cell viability (log2) [1]: 0.000168
cell viability (log2) [2]: 0.0262
cell viability (log2) [5]: 0.0677
cell viability (log2) [6]: 0.0357

Cc1c(C(=O)O)c(O)cc2c1C(=O)c1c(O)c([C@@H]3O[C@H](CO)[C@@H](O)[C@H](O)[C@H]3O)c(O)c(O)c1C2=O
cell viability (log2) [1]: 0.057
cell viability (log2) [2]: 0.112
cell viability (log2) [5]: 0.0928
cell viability (log2) [6]: 0.184

Cc1ccc2nc(NC3=NC(CC(=O)O)C(=O)N3)nc(C)c2c1 (configuration not stated)
cell viability (log2) [1]: 0.016
cell viability (log2) [2]: -0.0194
cell viability (log2) [5]: 0.0679
cell viability (log2) [6]: -0.193

CCOc1cccc(=O)c2c(C)[nH]c(C)c12
cell viability (log2) [1]: 0.0528
cell viability (log2) [2]: 0.134
cell viability (log2) [5]: 0.0744
cell viability (log2) [6]: 0.088

CC1=C2C(O)C(=O)OC3CC4C(C)(C)C(=O)CCC4(C)C(CC1)C23C (configuration not stated)
cell viability (log2) [1]: 0.149
cell viability (log2) [2]: 0.0333
cell viability (log2) [5]: 0.0817
cell viability (log2) [6]: 0.166

CO/N=C(\C(=O)N[C@@H]1C(=O)N2C(C(=O)O)=C(CSc3nc(=O)c(=O)[nH]n3C)CS[C@H]12)c1csc(N)n1
cell viability (log2) [1]: 0.112
cell viability (log2) [2]: 0.0388
cell viability (log2) [3]: 0.21
cell viability (log2) [4]: 0.115
cell viability (log2) [5]: 0.082
cell viability (log2) [6]: 0.12
cell viability (log2) [7]: 0.149
cell viability (log2) [8]: 0.12

CC(=O)Oc1c(Cl)c(C)c2c(c1Cl)OC(=O)c1c(C)c(Cl)c(OC(C)=O)c(Cl)c1O2
cell viability (log2) [1]: 0.0776
cell viability (log2) [2]: 0.0649
cell viability (log2) [5]: 0.0636
cell viability (log2) [6]: -0.0345

CC1(C)C=Cc2c(cc3occ(-c4ccc5c(c4)OCO5)c(=O)c3c2O)O1
cell viability (log2) [1]: -0.098 (active)
cell viability (log2) [2]: 0.0822
cell viability (log2) [5]: 0.0137
cell viability (log2) [6]: 0.0314

CC(C)=CCc1c2c(c3occ(-c4ccc(O)c(O)c4)c(=O)c3c1O)C=CC(C)(C)O2
cell viability (log2) [1]: 0.131
cell viability (log2) [2]: 0.0868
cell viability (log2) [5]: 0.0962
cell viability (log2) [6]: 0.19

COc1c2c(cc3occ(-c4ccc5c(c4)OCO5)c(=O)c13)OC(C)(C)C=C2
cell viability (log2) [1]: -0.144 (active)
cell viability (log2) [2]: 0.05
cell viability (log2) [5]: 0.0889
cell viability (log2) [6]: 0.0736

O=c1c(-c2ccc3c(c2)OCO3)coc2cc(O)ccc12
cell viability (log2) [1]: 0.113
cell viability (log2) [2]: 0.0865
cell viability (log2) [5]: 0.149
cell viability (log2) [6]: -2.91

COc1c(-c2coc3cc4c(cc3c2=O)CC(O)C(C)(C)O4)ccc2c1C=CC(C)(C)O2 (configuration not stated)
cell viability (log2) [1]: 0.0473
cell viability (log2) [2]: 0.0244
cell viability (log2) [5]: 3e-05
cell viability (log2) [6]: 0.094

COc1cc2c(cc1-c1coc3c4c(ccc3c1=O)OC(C)(C)C=C4)OCO2
cell viability (log2) [1]: 0.0979
cell viability (log2) [2]: 0.0365
cell viability (log2) [5]: 0.112
cell viability (log2) [6]: 0.0354

COc1cc2c3cc1Oc1c(OC)c(OC)cc4c1C(Cc1ccc(O)c(c1)Oc1ccc(cc1)CC3N(C)CC2)N(C)CC4 (configuration not stated)
cell viability (log2) [1]: 0.135
cell viability (log2) [2]: 0.0489
cell viability (log2) [5]: 0.126
cell viability (log2) [6]: -0.0746

CSCCC(N)C(=O)NC(CC(C)C)C(=O)NC(Cc1ccccc1)C(=O)O (configuration not stated)
cell viability (log2) [1]: 0.145
cell viability (log2) [2]: -0.00633
cell viability (log2) [5]: 0.123
cell viability (log2) [6]: 0.0328

O=c1cc(-c2cccc3c2Sc2ccccc2S3)oc(N2CCOCC2)c1
cell viability (log2) (0.103 µM, library screen: screen3, EWS-FLI1 expression: high (no doxycycline)): 0.00625
cell viability (log2) (0.103 µM, library screen: screen3, EWS-FLI1 expression: low (doxycycline-induced shRNA knockdown)): 0.00883
cell viability (log2) (0.308 µM, library screen: screen3, EWS-FLI1 expression: high (no doxycycline)): -0.0309
cell viability (log2) (0.308 µM, library screen: screen3, EWS-FLI1 expression: low (doxycycline-induced shRNA knockdown)): 0.0146
cell viability (log2) (0.926 µM, library screen: screen3, EWS-FLI1 expression: high (no doxycycline)): 0.0133
cell viability (log2) (0.926 µM, library screen: screen3, EWS-FLI1 expression: low (doxycycline-induced shRNA knockdown)): 0.00404
cell viability (log2) (2.8 µM, library screen: screen3, EWS-FLI1 expression: high (no doxycycline)): 0.0162
cell viability (log2) (2.8 µM, library screen: screen3, EWS-FLI1 expression: low (doxycycline-induced shRNA knockdown)): 0.0289
cell viability (log2) (8.3 µM, library screen: screen3, EWS-FLI1 expression: high (no doxycycline)): -0.0501
cell viability (log2) (8.3 µM, library screen: screen3, EWS-FLI1 expression: low (doxycycline-induced shRNA knockdown)): 0.00607
cell viability (log2) (25 µM, library screen: screen3, EWS-FLI1 expression: high (no doxycycline)): 0.0363
cell viability (log2) (25 µM, library screen: screen3, EWS-FLI1 expression: low (doxycycline-induced shRNA knockdown)): -0.0432

O=c1cc(N2CCOCC2)oc2c(-c3ccccc3)cccc12
cell viability (log2) (0.025 µM, library screen: screen1, EWS-FLI1 expression: high (no doxycycline)): 0.213
cell viability (log2) (0.025 µM, library screen: screen1, EWS-FLI1 expression: low (doxycycline-induced shRNA knockdown)): 0.0453
cell viability (log2) [1]: 0.204
cell viability (log2) [2]: 0.0333
cell viability (log2) [3]: 0.135
cell viability (log2) [4]: 0.11
cell viability (log2) [5]: -0.134 (active)
cell viability (log2) [6]: 0.0932
cell viability (log2) [7]: 0.15
cell viability (log2) [8]: 0.0123
cell viability (log2) (25 µM, library screen: screen1, EWS-FLI1 expression: high (no doxycycline)): -0.489 (active)
cell viability (log2) (25 µM, library screen: screen1, EWS-FLI1 expression: low (doxycycline-induced shRNA knockdown)): -0.462 (active)

O=c1cc(-c2ccccc2)oc2c(O)c(O)ccc12
cell viability (log2) [1]: 0.189
cell viability (log2) [2]: -0.0108
cell viability (log2) [5]: 0.128
cell viability (log2) [6]: 0.0489

CC(C)CCC[C@@H](C)[C@H]1CC[C@H]2[C@@H]3CC[C@@H]4C[C@H](O)CC[C@]4(C)[C@H]3CC[C@]12C
cell viability (log2) [1]: 0.108
cell viability (log2) [2]: 0.0181
cell viability (log2) [5]: 0.105
cell viability (log2) [6]: 0.0609

CC1CCC2(OC1)OC1CC3C4CCC5C[C@@H](O)CCC5(C)C4=CCC3(C)C1[C@@H]2C (some centres not stated)
cell viability (log2) [1]: 0.0912
cell viability (log2) [2]: 0.0387
cell viability (log2) [5]: 0.0505
cell viability (log2) [6]: 0.0779

CCCCCCCCCCCCCCCC(=O)NCC(COP(=O)([O-])OCC[N+](C)(C)C)OC (configuration not stated)
cell viability (log2) [3]: 0.14
cell viability (log2) [4]: 0.124
cell viability (log2) [7]: 0.166
cell viability (log2) [8]: 0.0176

CCC(=O)c1ccc2c(c1)N(CC(C)N(C)C)c1ccccc1S2 (configuration not stated)
cell viability (log2) [1]: 0.0889
cell viability (log2) [2]: 0.155
cell viability (log2) [5]: 0.168
cell viability (log2) [6]: 0.297

Cn1cnc([N+](=O)[O-])c1Sc1ncnc2nc[nH]c12
cell viability (log2) (0.025 µM, library screen: screen2, EWS-FLI1 expression: high (no doxycycline)): 0.138
cell viability (log2) (0.025 µM, library screen: screen2, EWS-FLI1 expression: low (doxycycline-induced shRNA knockdown)): 0.0997
cell viability (log2) [1]: 0.0615
cell viability (log2) [2]: 0.0765
cell viability (log2) [3]: 0.159
cell viability (log2) [4]: 0.0607
cell viability (log2) [5]: -0.0254
cell viability (log2) [6]: 0.161
cell viability (log2) [7]: -0.0273
cell viability (log2) [8]: 0.0557
cell viability (log2) (25 µM, library screen: screen2, EWS-FLI1 expression: high (no doxycycline)): -0.337 (active)
cell viability (log2) (25 µM, library screen: screen2, EWS-FLI1 expression: low (doxycycline-induced shRNA knockdown)): 0.03

COc1cc(OC)c(C2NC(=S)NC(C)=C2C(=O)Nc2cccc(Cl)c2)cc1OC (configuration not stated)
cell viability (log2) [1]: 0.0501
cell viability (log2) [2]: 0.0639
cell viability (log2) [5]: 0.0887
cell viability (log2) [6]: 0.0905
